Source: PubChem BioAssay (National Center for Advancing Translational Sciences (NCATS))
Hits are enriched below; roughly 15% of the tested compounds scored in any of these assays.
HCV inhibitor: HCV inhibition | hit rate 3.4% among 340,000 | Potency, µM (highest dose often 41.8 µM), for the others: at the top dose activity change, negative = inhibition, most hits filed as inhibitors | Huh7.5.1 HCVcc-Cre infection, luciferase reporter, 44 h | AID 651820; also: potency is read from the fitted curve at half-maximal effect; % is scaled to controls: 0 for no effect and ±100 for the full control effect
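Cells seeded at 1,000/well and cultured 4 h, then compounds added followed by HCVcc-Cre virus (~0.5 moi). After 44 h further culture, luciferase substrate was added, plates held 15 min at room temperature, and luminescence read for 15 sec.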
SARS PLP yeast: SARS-CoV PLP inhibition in yeast; S. cerevisiae expressing SARS-CoV PLpro, growth rescue; Potency, µM (top dose mostly 32.9 µM), inactives show top-dose activity, positive = growth rescue, usual class: activators; hit rate 0.19% among 330,000; AID 485353; calls by dose curve; also: potency is read from the fitted curve at half-maximal effect; 0% is about no effect; nearly all actives have a fitted effect of over 55% in size
Sm TGR block: inhibitors of Schistosoma mansoni thioredoxin glutathione reductase; AID 485364; purified TGR, DTNB reduction, TNB absorbance 405 nm; hit rate 3% among 360,000; Potency, µM (highest dose often 114 µM), for inactives: at the highest dose activity change, negative = inhibition, actives largely listed as inhibitors; also: potency is read from the fitted curve at half-maximal effect; % is scaled to controls: 0 for no effect and ±100 for the full control effect; nearly all actives have a fitted effect of over 60% in size
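TGR 20 nM + NADPH 100 uM (dispensed conc.), cpd preinc 15 min RT; start with NADPH (500 uM addition) then DTNB (15 mM addition). Kinetic TNB absorbance, 405 nm filter. Four-parameter Hill fit across titration.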
HCMV inh: inhibitors of human cytomegalovirus | HFF cells, HCMV-luciferase reporter, 72 h; hits give low values | activity change, negative = inhibition, % at 57.5 µM | hit rate 4.5% among 410,000; in the data active = activity change below about -60%; inconclusive = no clear call, values can overlap the other calls; inactive = above about -39%; also: % is scaled to controls: 0 for no effect and ±100 for the full control effect
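Human foreskin fibroblasts infected with luciferase-reporter HCMV at MOI 1 PFU/cell, compounds at two doses. Luciferase measured 72 h post infection; normalized to buffer-only basal and Salinomycin (10uM) controls.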
Pf growth 48h: P. falciparum growth inhibition at 48 hours (one generation); P. falciparum luciferase growth in erythrocytes, 48 h; Potency, µM (top dose mostly 28.7 µM), without a hit: at the top dose activity change, negative = inhibition, actives largely listed as inhibitors; hit rate 5.9% among 310,000; AID 504832; also: potency is read from the fitted curve at half-maximal effect; % is scaled to controls: 0 for no effect and ±100 for the full control effect
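Compounds are pin-transferred into medium, infected erythrocytes (2% hematocrit, 0.1% parasitemia final) are added, and plates sit one parasite generation at 37 C in 5% CO2. Detection reagent is then added and luminescence measured.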
Pf growth 96h: P. falciparum growth inhibition at 96 hour, primary screen for plastid delayed-death inhibitors; Potency, µM (series often up to 28.7 µM), inactives show top-dose activity change, negative = inhibition, hits mostly inhibitors; P. falciparum luciferase reporter growth, 96 h; hit rate 6.9% among 320,000; also: potency is read from the fitted curve at half-maximal effect; % is scaled to controls: 0 for no effect and ±100 for the full control effect
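Delayed-death screen, second-generation endpoint: infected erythrocytes, 2% hematocrit, 0.05% parasitemia final; 96 hours at 37 C, 5% CO2; luciferase detection reagent; luminescence decrease equals reduced growth.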
Numbers without * were called inactive; u = inconclusive; x = not tested or not shown; [ ] = remark or other dose. Unless noted, calls follow the shape of the dose curve; as a rule, active = well fitted curve in the direction sought with a large enough effect; inconclusive = small, poorly fitted or top-dose-only effect, or another doubt; inactive = no such curve, though single readings can be large; an effect the other way counts as inactive or inconclusive.

SMILES | HCV inhibitor | SARS PLP yeast | Sm TGR block | HCMV inh | Pf growth 48h | Pf growth 96h
CC(Oc1cccc(Cl)c1)C(=O)Nc1ccccc1N1CCCCC1 (configuration not stated) | -8% | -2% | 3% | -27 | 5.9µM* | 12µM*
C[C@@H]1COc2cc(NCCO)ccc2S(=O)(=O)N1 | x | x | x | -9 | x | x
CN1CCN(S(=O)(=O)c2cccc(C(=O)NCCC3=CCCCC3)c2)CC1 | -14% | 1% | 3% | 21 | -20% | 9%
COc1ccc([N+](=O)[O-])c(OC)c1C(=O)NC(=O)Nc1c(F)c(F)c(F)c(F)c1F | 0% | -1% | 3% | 4 | x | 4.7µM*
Cc1cccc(NC(=S)NC(NC(=O)c2ccco2)C(Cl)(Cl)Cl)c1 (configuration not stated) | 1% | 11% | u | 30 | 13µM* | x
Cc1cc(N2CCCC2=O)cc(C)c1S(=O)(=O)NCCOc1ccc(C(C)(C)C)cc1 | 11µM* | -9% | -1% | -91* | 13µM* | u
CC(C)n1nc(C(=O)OCn2nnc3ccccc3c2=O)c2ccccc2c1=O | 17% | 18% | -17% | -10 | 10% | u
S=c1[nH]ncn2c1cc1oc3ccccc3c12 | 1% | -1% | 1% | 28 | 34% | 0%
COC(CN(C(=O)CCl)C(C(=O)NC1CCCCC1)c1ccc(C)cc1)OC (configuration not stated) | -8% | -3% | 45µM* | -29 | -12% | -6%
Cc1ccc2nc(NC(=O)C3CCN(S(=O)(=O)c4cnc[nH]4)CC3)sc2c1 | -14% | u | 0% | u | 60% | 12µM*
Cc1c(S(=O)(=O)Nc2ccc(Oc3ccccc3)cc2)c(=O)n(C)c(=O)n1C | -13% | 3% | -17% | 16 | 3% | -7%
CC1SC(C)C(=O)N(CC(=O)Nc2ccc([N+](=O)[O-])cc2)C1=O (configuration not stated) | 12% | -1% | 5% | -21 | -2% | u
Cc1ccc(S(=O)(=O)NC(=O)c2cc(C)n(-c3ccc(N(C)C)cc3)c2C)cc1 | 7% | -56% | -2% | 0 | u | 3.7µM*
CC(=O)c1sc(-c2c(C)nc3sccn23)nc1C1CCCC1 | x | -3% | 14% | x | x | u
Nc1nc(CCl)nc(Nc2ccc3ccccc3c2)n1 | 0.89µM* | -1% | 16µM* | -93* | u | 13µM*
COC(=O)c1cc2sccc2n1Cc1nc(-c2ccc(C)cc2)oc1C | x | x | -11% | -16 | x | x
COc1cccc(N2CC(O)Cn3c2nc2c3c(=O)n(CCCc3ccccc3)c(=O)n2C)c1 (configuration not stated) | u | 2% | 2%[11.4 µM] | -34 | x | u
CN(c1cccc(NC(=O)CN(c2ccc(F)cc2)S(C)(=O)=O)c1)S(C)(=O)=O | 26% | 0% | 35% | -2 | u | -10%
O=S(=O)(/C=C/c1ccccc1)Oc1ccccc1 | u | 4% | -22% | 2 | x | 3.3µM*
Cc1ccc(CNC(=O)CN2C(=O)COc3ccc(S(=O)(=O)N4CCCCC4)cc32)o1 | -5% | 0% | 25µM* | u | 7% | -16%
CCOCCn1c(CN2CCN(c3cccc(Cl)c3)CC2)nc2c1c(=O)n(C)c(=O)n2C | 16µM* | -8% | 0% | -18 | x | -13%
Nc1nc(Cl)cc(N2CCC(c3cc(-c4ccc(Cl)cc4Cl)n[nH]3)CC2)n1 | 22µM* | -23% | -8% | -100* | u | u
CC[C@@]1(O)C(=O)OCc2c1cc1n(c2=O)Cc2cc3c(CN(C)C)c(O)ccc3nc2-1 | u | x | x | -97* | 8.5µM* | 11µM*
CCOc1ccc2nc(SCC(=O)NCc3ccc(S(N)(=O)=O)cc3)[nH]c2c1 | 20% | 0% | -26% | 37 | 2% | -26%
CC1(C)O[C@@H]2[C@H](O1)[C@@H](CO)O[C@H]2n1ccc(=O)[nH]c1=O | -9% | 0% | 1% | -25 | 4% | 36%
SMILES | HCV inhibitor | SARS PLP yeast | Sm TGR block | HCMV inh | Pf growth 48h | Pf growth 96h
CN(C[C@H](CC1CCCCC1)N(C[C@H](Cc1ccccc1)N(CCc1ccccc1)N=O)N=O)N=O | -21% | 0% | -23% | 7 | 13µM* | u
O=C(NCCN1CCC(n2c(=O)[nH]c3ccccc32)CC1)N1c2ccccc2Sc2ccccc21 | x | x | x | -29 | x | x
CS(=O)(=O)Nc1ccccc1C(=O)Nc1ccccc1Cl | 8% | 12% | -10% | 33 | -4% | u
CCCSC1=C(C#N)C(c2cccs2)C(C(=O)Nc2ccccc2)=C(C)N1 (configuration not stated) | 11µM* | -11% | 35µM* | u | 8.3µM* | 10%
O=C1NC(=Nc2cccnc2)S/C1=C\c1cccc(F)c1 | -6% | -1% | -9% | -11 | 22% | 7%
CCN1/C(=C2\C(=O)N(C)C(=S)N2C)C=Cc2cc(C)ccc21 | 2% | -26% | 5% | -22 | 3.7µM* | 23%
COc1ccc2c(c1)C=C(CN1CCN(C3CCCC3)C(CCO)C1)CO2 (configuration not stated) | u | -1% | x | -15 | -10% | 25%
CCCCNC(=O)c1ccc(NS(=O)(=O)c2ccc3[nH]c(=O)[nH]c3c2)cc1 | 16% | -2% | -4% | 32 | -10% | u
O=C(NC1CCCCC1)C(c1cccnc1)N(C(=O)c1csnn1)c1ccccc1 (configuration not stated) | -4% | 0% | -2% | 6 | -8% | 2%
COCCCNc1nc(=S)[nH]c2cc(OC)c(OC)cc12 | -28% | 8% | 4% | 2 | -2% | 87%
Cc1ccc(NC(=O)CCS(=O)(=O)c2ccc3c(c2)oc(=O)n3C)c(Br)c1 | x | x | 32µM* | -20 | x | x
CC(C)c1ccc(C2NC(=S)NC3=C2C(=O)CC(C)(C)C3)cc1 (configuration not stated) | -18% | -27% | -5% | -71* | 23% | 0%
C[n+]1c2cc(N)ccc2cc2ccc(N)cc21 | 1.4µM* | x | x | -99* | 0.048µM* | 0.034µM*
CO[C@H]1[C@H](O[C@H]2O[C@@H](C)[C@@H](O[C@@H]3C[C@](C)(O)[C@H](O)[C@H](C)O3)[C@@H](N(C)C)[C@@H]2O)[C@@H](CC=O)C[C@@H](C)[C@@H](O[C@H]2CC[C@H](N(C)C)[C@H](C)O2)/C=C\C=C/C[C@@H](C)OC(=O)C[C@H]1O | x | x | x | x | -7%[12.8 µM] | 2µM*
CN(CC(=O)Nc1nc2ccc(F)cc2s1)S(=O)(=O)c1ccc(Cl)cc1 | u | 4% | -17% | -14 | x | u
